From PubChem BioAssay AID624297 (National Center for Advancing Translational Sciences (NCATS), 2012)
The whole screen tested about 340,000 compounds, of which about 6,200 (1.8%) were called active. About 10% were inconclusive and are not listed. Calls come from the whole dose curve; as a rule, active = well fitted activation curve with a large enough effect; inconclusive = small, poorly fitted or top-dose-only effect; inactive = no such curve, though single readings can be large or run the other way. For the sample, actives were picked, then their nearest neighbours and some compounds at random.

assay: A quantitative high throughput screen for small molecules that induce DNA re-replication in SW480 colon adenocarcinoma cells.; note: nearly all actives have a fitted effect of over 55% in size; for re-replication activation: % of control where 0% means no effect; details: Hoechst DNA content imaging, 48 h; series mostly up to 46.1 µM; re-replication activation: at the top concentration
Method in brief: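 Quantitative HTS format with DMSO vehicle controls; 48 hr drug incubation at 37 C, then 40 min Hoechst staining and scanning imager measurement at 405 nm excitation.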
Potency is the fitted concentration of half-maximal effect.

SMILES | re-replication activation | Potency
CS(=O)(=O)c1ccc(C(=O)NNC(=O)c2cccs2)cc1 | -2.57% (inactive) | 
O=C(CNC(=O)c1cc(S(=O)(=O)N2CCOCC2)ccc1N1CCCC1)Nc1ccc(F)c(F)c1 | -6.04% (inactive) | 
CC(NC(=O)COC(=O)c1ccc2ccccc2n1)c1ccccc1 (configuration not stated) | -3.09% (inactive) | 
O=C(O)c1ccc([N+](=O)[O-])cc1Sc1ccsc1 | -2.95% (inactive) | 
CSCCC(NC(=O)c1ccccc1)C(=O)N1CCN(Cc2ccc(Cl)cc2)CC1 (configuration not stated) | -284% (inactive) | 
CCOC(=O)c1ccc(N/C(=N/S(=O)(=O)c2ccccc2)c2ccccc2)cc1 |  | 20.6 µM (active)
O=C1c2ccccc2C(=O)N1Cc1cc(-c2ccccc2Cl)no1 | -7.3% (inactive) | 
CN(C)/C=C/C(=O)c1cnc2sccn2c1=O | -1.67% (inactive) | 
COc1ccc(/C=C(\C#N)c2c[nH]c3ccccc23)cc1 |  | 18.4 µM (active)
Cc1cc([N+](=O)[O-])ccc1NS(=O)(=O)c1ccccc1 | 25.1% (inactive) | 
COc1ccc(C(CNC(=O)c2cccc(S(=O)(=O)Nc3ccc(Br)cc3)c2)N(C)C)cc1 (configuration not stated) | 6.62% (inactive) | 
Cc1ccc(S(=O)(=O)N2CCN(C(=O)CN3C(=O)NC(C)(c4ccc(Cl)cc4)C3=O)CC2)c(C)c1 (configuration not stated) | 9.81% (inactive) | 
Cc1ccc(O)c(-c2cc(C(=O)NCc3ccccc3)[nH]n2)c1 | -3.89% (inactive) | 
CC(=O)C(CC(=O)N1CCCC1)C(=O)Nc1ccc(Cl)cc1 (configuration not stated) | -3.64% (inactive) | 
C=C1c2cccc(OC)c2O[C@H](C(=O)OCC)[C@@H]1CCCCCC |  | 20.6 µM (active)
COc1ccc2sc(-c3ccc(S(C)(=O)=O)cc3)c(C#Cc3cncn3C)c2c1 |  | 5.8 µM (active)
COc1cccc(C(=O)Nc2ccc(N3CCN(C(=O)c4ccco4)CC3)cc2)c1 |  | 18.4 µM (active)
COc1ccc(C(=O)CSc2nc(C)cc(C)n2)cc1[N+](=O)[O-] | -11.1% (inactive) | 
CCOc1ccc(-n2c(SCC(=O)OC)nc3sc4c(c3c2=O)CCN(C)C4)cc1 | -10.5% (inactive) | 
O=C(c1ccc2c(c1)C(=O)N(Cc1ccncc1)C2=O)N1CCN(S(=O)(=O)c2ccc(OC(F)(F)F)cc2)CC1 | -0.488% (inactive) | 
O=C(CC1SC(N2CCOCC2)=NC1=O)Nc1ccccc1F (configuration not stated) | -10.3% (inactive) | 
CCCN(C(=O)CSc1nnc(N)s1)c1c(N)n(Cc2ccccc2)c(=O)[nH]c1=O | 26.3% (inactive) | 
Cc1cccc(C)c1NC(=O)C(Cl)C(=O)c1ccccc1 (configuration not stated) |  | 16.4 µM (active)
CCOC(=O)C1=C(CN2CCc3ccccc32)NC(=O)NC1c1ccc(Cl)cc1 (configuration not stated) |  | 7.31 µM (active)

SMILES | re-replication activation | Potency
COC(=O)c1cc(N2CCNCC2)nc2ccccc12 |  | 10.3 µM (active)
Cc1ccc2[nH]c(=O)c(CC(=O)O)c(-c3ccccc3)c2c1 | 3.85% (inactive) | 
O=C1NC(c2ccccc2)Cc2ccncc21 (configuration not stated) | -3.42% (inactive) | 
COc1cccc(CNC(=O)C(=O)NCCC2CCCCN2S(=O)(=O)c2ccc(C)cc2)c1 (configuration not stated) |  | 15.8 µM (active)
O=C(Nc1ccc(Sc2ccc(Br)cc2)cc1)c1ccco1 | -0.998% (inactive) | 
Cc1cc(C(=O)CCC(=O)NNC(=O)c2ccccc2O)c(C)s1 | 3.5% (inactive) | 
CCCN(CC(=O)Nc1ccccc1C)C(=O)c1ccc(OCC(=O)N2CCOCC2)c(OCC)c1 | -9.72% (inactive) | 
COc1ccc2oc(=O)cc(-c3cc4ccccc4o3)c2c1 | 28.5% (inactive) | 
COc1ccccc1NC(=O)CSc1nc2sc3c(c2c(=O)n1-c1ccccc1)CCN(C)C3 | -6.29% (inactive) | 
CC(NC(=O)COC(=O)CCC(=O)c1ccc(Cl)cc1)c1ccccc1 (configuration not stated) | -6.09% (inactive) | 
O=C(CNC(=O)c1ccco1)NNC(=O)c1ccc(Br)cc1 | -7.84% (inactive) | 
COc1ccc(/C=C2\SC(=S)N(CCC(=O)Nc3ccccn3)C2=O)cc1OC | -27.7% (inactive) | 
CN(C)c1nc(NN)nc(Nc2ccc(F)cc2)n1 | 8.77% (inactive) | 
COc1ccc(N2C(=O)/C(=C\c3ccco3)N=C2SCC(N)=O)cc1Cl |  | 18.4 µM (active)
CCOC(=O)C1CCCN(C(=O)C2CCN(S(=O)(=O)c3ccc(Cl)c(C(F)(F)F)c3)CC2)C1 (configuration not stated) | -0.268% (inactive) | 
COc1ccc(CCNC(=O)COC(=O)Cc2ccccc2F)cc1 | -13.5% (inactive) | 
Cc1cc(NC(=O)CSc2nnc(-c3ccco3)n2N)no1 | -6.78% (inactive) | 
CC(CNC(=O)Cn1cnc2c(OCc3ccccc3)ncnc21)c1ccccc1 (configuration not stated) | 0.97% (inactive) | 
Cc1ccc(C)c(N2CCN(C(=O)CCc3nc(-c4cccc(C(F)(F)F)c4)no3)CC2)c1 | -5.4% (inactive) | 
O=C(c1ccc(Cl)c(S(=O)(=O)N2CCCCCC2)c1)N1CCN(c2ccc(O)cc2)CC1 | -4.95% (inactive) | 
COc1ccc2ccccc2c1/C=N/NC(=O)c1cc(C)[nH]n1 | -0.539% (inactive) | 
Cc1cc(C#N)c(SCC(N)=O)nc1-c1ccc(F)cc1 | -0.723% (inactive) | 
Cc1cc(NC(=O)COC(=O)/C=C/c2ccc(C)o2)no1 | -11% (inactive) | 
